Reference: PubChem BioAssay (EPA / NIEHS)
Active and inactive are the calls of the source. The calls were made as follows: active = hit-call score of the fitted dose curve at least 0.9, where 1 is the maximum; inactive = score below 0.9.

Experiment: IUF_NPC4_neurite_length_120hr: Leibniz Research Institute for Environmental Medicine (IUF) 120-hour Neuronal Morphology Assay for Neurite Length (NPC4) (AID 2284302)
Procedure: IUF_NPC2-5 is a cell-based, multiplexed assay that uses hNPC, a human primary neural progenitor cells, with measurements taken at 72 or 120 hours after chemical dosing in a 96-well plate. Human neural progenitor cells (hNPC) are generated from human fetal brain cortex at gestational week (GW) 16-19. In the neural progenitor cell migration and differentiation assay (NPC2-5), hNPCs grown as spheres are plated on an extracellular matrix and migrate and differentiate out of the sphere core. The processes radial glia migration, neuronal and oligodendrocyte migration as well as neuronal differentiation, neuronal morphology and oligodendrocyte differentiation are studied using automated phase contrast imaging and automated fluorescence imaging in combination with high content image analysis. In parallel, the cell viability is assessed using an alamar blue viability assay and the cytotoxicity using a lactate dehydrogenase dependent membrane integrity assay.IUF_NPC4_neurite_length_120hr is one of 12 assay components measured from the IUF_NPC2-5 assay. The neurite length at 120 hr is the mean length in um of all neurons (see IUF_NPC3_neuronal_differentiation_120hr) that are identified by the skeletonization algorithm in Omnisphero.Data from the IUF_NPC4_neurite_length_120hr component was analyzed at the endpoint IUF_NPC4_neurite_length_120hr in the positive analysis fitting direction relative to DMSO as the negative control and baseline of activity. Using a type of differentiation reporter, gain or loss-of-signal activity can be used to understand developmental effects.
Culture protocol: After the cell expansion period the cells are cultured for up to four weeks in which they are passaged every week as described in 3.6. Between one to three days after passaging spheres at a size of 0.3 mm are picked for the test method. For the assessment of neural progenitor cell migration and differentiation, the spheres are plated on poly-D-lysine/laminin coated 96-well flat bottom plates in differentiation medium (N2) to initiate migration and differentiation. Thereby one 0.3 mm big sphere is plated in the middle of a well. The differentiation medium consists of DMEM and Ham's F12 at a ratio of 3 to 1 supplemented with 1% N2 and 1% penicillin and streptomycin. Within 5 days NPCs radially migrate out of the sphere core and differentiate into radial glia cells (nestin positive), neurons (TUBB3 positive), oligodendrocytes (O4 positive) and astrocytes (GFAP positive). Cultivation during the test method is performed at 37C and 5% CO2 at a ph of 7.2-7.6.Exposure: 0.3 mm big hNPC are plated in the already prepared test conditions. Exposure starts at day 0 of differentiation and is continued over five days of differentiation until the experiment is terminated. Cells are fed with fresh medium at day 3 of differentiation. Therefore, half of the test condition solution (e.g. solvent control or compound dilution) is replaced by freshly prepared test condition solution.Test Method: Migration distance and cytotoxicity is determined after 72 hours based on brightfield images of each well. The assay is terminated by the assessment of cell viability and cytotoxicity as well as cell fixation after 120 h. Immunocytochemistry is performed for Hoechst positive nuclei, TUBB3 positive neurons and O4 positive oligodendrocytes. On the ICC images, migration after 120 hours, neuronal and oligodendrocyte number, neuronal morphology and neuron/oligodendrocyte specific migration is assessed. immunocytochemical staining (ICC) generates an image for each sphere. The plates are scanned using an automated high content imaging device and all nuclei and their positions are determined automatically based on their intensity and size. Images are imported to the Omnisphero software to run the image analysis that measures the following endpoints. The method is set up for 8 test conditions including 7 compound concentrations and one SC. […]

SMILES	AC50	outcome
CCSC(=O)N1CCCCCC1	0.143 µM (active)	
Cc1c(COC(=O)[C@@H]2[C@H](/C=C(\Cl)C(F)(F)F)C2(C)C)cccc1-c1ccccc1		inactive
O=C(Nc1ccccc1-c1ccc(Cl)cc1)c1cccnc1Cl		inactive
COP(=S)(OC)SCn1nnc2ccccc2c1=O		inactive
CCOP(=O)(OCC)Oc1nc(Cl)c(Cl)cc1Cl		inactive
CCNC(=O)NC(=O)C(C#N)=NOC		inactive
C=C(C)CN(CC)c1c([N+](=O)[O-])cc(C(F)(F)F)cc1[N+](=O)[O-]		inactive
CC(C)(C)C(=O)C(Oc1ccc(Cl)cc1)n1cncn1 (stereo unspecified)		inactive
COC(=O)N(C(=O)N1CO[C@@]2(C(=O)OC)Cc3cc(Cl)ccc3C2=N1)c1ccc(OC(F)(F)F)cc1		inactive
CN/C(=N\[N+](=O)[O-])NCc1cnc(Cl)s1	10 µM (active)	
CS(=O)(=O)c1ccc(C(=O)C2C(=O)CCCC2=O)c([N+](=O)[O-])c1	0.203 µM (active)	
CC1(C)C(C=C(Cl)Cl)C1C(=O)OC(C#N)c1cccc(Oc2ccccc2)c1 (stereo unspecified)		inactive
N#CN=C1SCCN1Cc1ccc(Cl)nc1		inactive
CS(=O)(=O)c1cc(C(F)(F)F)ccc1C(=O)c1cnoc1C1CC1		inactive
CNC(=O)Oc1cccc2ccccc12	10 µM (active)	
CO/N=C(/C1=NOCCO1)c1ccccc1Oc1ncnc(Oc2ccccc2Cl)c1F		inactive
